Experiment [1] is described as follows: antimalarial activity against Dd2 strain (AID 2302;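 active = growth inhibition above 50% at the single 2 µM test dose, taken to imply half-maximal potency below 2 µM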;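 note: 0% = DMSO untreated growth and 100% = chloroquine plus artemisinin killed control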). Conditions: P. falciparum Dd2 in RBCs, LDH growth readout, 72 h; at 2 µM; hits give high values.
Experiment [2] can be described thus: human hepatoma cell viability loss – ATP luminescence, cytotoxicity control for P. falciparum antimalarial project, primary screen (AID 2303;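 active = inhibition above 50%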;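 note: 0% = DMSO wells and 100% = digitonin-killed cells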). Conditions: HepG2 viability, 24-48 h, at 10 µM, hits give high values.
In experiment [3] the target is L-lactate dehydrogenase (Plasmodium falciparum (isolate CDC / Honduras)) (UniProt Q27743). Kind of experiment: PfLDH activity inhibition – cell lysate, 3D7 strain, counter-screen for P. falciparum growth inhibition project (AID 2304).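 Note: 0% = vehicle and 100% = reference inhibitor.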 To be noted: P. falciparum 3D7 crude extract, LDH APAD/NBT absorbance; at 2 µM; hits give high values. A general note: Counterscreens check selectivity or assay interference.

Experiment [4] in a line: inhibition of 3D7 malaria parasite growth – strain 3D7 (AID 2306).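 Note: 0% = DMSO wells and 100% = chloroquine plus artemisinin control wells.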 To be noted: P. falciparum 3D7 erythrocytic growth, LDH absorbance, 72 h; at 2 µM; hits give high values.
Experiment [5] deals with Calcium-dependent protein kinase 1 (Plasmodium falciparum (isolate 3D7)) (UniProt P62344). Kind of experiment: PfCDPK1 kinase inhibitors, biochemical, TCAMS library (AID 1159585; cut-off not given, nearly all actives have IC50 up to about 0.98 µM;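 note: inhibitors leave more ATP so luminescence rises with inhibition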). Conditions: recombinant PfCDPK1, Kinase-Glo ATP depletion luminescence. (In Kinase-Glo more light means more ATP remaining.)
In experiment [6] the target is Plasmodium falciparum protein kinase 6 (PK6, PF3D7_1337100) (UniProt Q8IDW1). The experiment can be described thus: PfPK6 kinase inhibitors, biochemical, TCAMS library (AID 1159586). Conditions: recombinant PfPK6, Kinase-Glo ATP depletion luminescence.
Experiment [7] has as its target Protein kinase 7 (PK7), Plasmodium falciparum 3D7 (PF3D7_0213400) (UniProt Q7YTF7). The experiment can be described thus: inhibition of Plasmodium PK7 catalytic activity – biochemical, TCAMS antimalarial set, Kinase-Glo luminescence (AID 1159587). Conditions: recombinant PfPK7, Kinase-Glo ATP depletion luminescence.
For experiment [8], the target named is Calcium-dependent protein kinase 4 (Plasmodium falciparum (isolate 3D7)) (UniProt Q8IBS5). Kind of experiment: PfCDPK4 kinase inhibitors, biochemical, TCAMS library (AID 1159588; cut-off not given, nearly all actives have IC50 up to about 0.91 µM). To be noted: recombinant PfCDPK4, Kinase-Glo ATP depletion luminescence.

Unmarked numbers belong to inactive results. For some of these results: Potency and affinity values are given separately. Activity calls are given as the source filed them. Unless noted, the rule behind the calls is not given here.

Chain of Protein kinase 7 (PK7), Plasmodium falciparum 3D7 (PF3D7_0213400) (Q7YTF7 1-343): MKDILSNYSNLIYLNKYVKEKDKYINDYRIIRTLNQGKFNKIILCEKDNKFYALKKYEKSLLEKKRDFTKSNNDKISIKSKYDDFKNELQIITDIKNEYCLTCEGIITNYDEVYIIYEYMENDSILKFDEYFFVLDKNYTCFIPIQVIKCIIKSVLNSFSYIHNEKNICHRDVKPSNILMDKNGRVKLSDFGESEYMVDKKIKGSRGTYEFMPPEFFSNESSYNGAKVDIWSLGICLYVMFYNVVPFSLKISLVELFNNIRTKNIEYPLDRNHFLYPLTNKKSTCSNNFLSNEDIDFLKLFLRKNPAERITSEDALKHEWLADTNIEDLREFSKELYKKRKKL
Chain of Calcium-dependent protein kinase 4 (Plasmodium falciparum (isolate 3D7)) (Q8IBS5 whole entry, looked up): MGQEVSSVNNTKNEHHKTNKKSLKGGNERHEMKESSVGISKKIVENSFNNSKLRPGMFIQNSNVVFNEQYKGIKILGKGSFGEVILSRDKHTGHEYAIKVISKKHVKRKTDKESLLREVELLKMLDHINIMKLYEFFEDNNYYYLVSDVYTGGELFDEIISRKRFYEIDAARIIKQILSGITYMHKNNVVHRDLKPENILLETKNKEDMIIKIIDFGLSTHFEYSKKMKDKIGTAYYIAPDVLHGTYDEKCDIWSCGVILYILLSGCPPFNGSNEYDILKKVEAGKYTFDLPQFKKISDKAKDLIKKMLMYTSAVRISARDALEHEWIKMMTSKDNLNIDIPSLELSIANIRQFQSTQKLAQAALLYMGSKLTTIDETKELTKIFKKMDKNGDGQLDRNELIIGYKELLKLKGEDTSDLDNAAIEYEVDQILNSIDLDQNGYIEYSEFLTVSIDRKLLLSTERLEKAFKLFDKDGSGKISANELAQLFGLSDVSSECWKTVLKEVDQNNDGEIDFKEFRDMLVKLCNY
Chain of Plasmodium falciparum protein kinase 6 (PK6, PF3D7_1337100) (Q8IDW1 1-305): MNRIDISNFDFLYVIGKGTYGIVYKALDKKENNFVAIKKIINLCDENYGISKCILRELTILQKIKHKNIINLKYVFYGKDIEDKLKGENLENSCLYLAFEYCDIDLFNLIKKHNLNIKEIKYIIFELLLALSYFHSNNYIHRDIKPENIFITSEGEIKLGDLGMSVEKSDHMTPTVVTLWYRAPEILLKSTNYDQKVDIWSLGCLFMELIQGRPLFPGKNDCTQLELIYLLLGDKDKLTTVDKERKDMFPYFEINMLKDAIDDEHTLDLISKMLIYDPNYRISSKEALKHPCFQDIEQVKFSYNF
Chain of L-lactate dehydrogenase (Plasmodium falciparum (isolate CDC / Honduras)) (Q27743 whole entry, looked up): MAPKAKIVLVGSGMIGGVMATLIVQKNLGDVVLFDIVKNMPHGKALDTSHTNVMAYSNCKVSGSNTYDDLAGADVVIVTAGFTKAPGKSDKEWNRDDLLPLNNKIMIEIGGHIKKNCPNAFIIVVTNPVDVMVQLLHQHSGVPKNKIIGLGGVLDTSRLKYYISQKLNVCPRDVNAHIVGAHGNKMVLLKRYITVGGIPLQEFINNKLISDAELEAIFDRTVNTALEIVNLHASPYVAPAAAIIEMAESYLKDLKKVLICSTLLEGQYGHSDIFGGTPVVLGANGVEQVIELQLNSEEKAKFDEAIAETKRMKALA
Chain of Calcium-dependent protein kinase 1 (Plasmodium falciparum (isolate 3D7)) (P62344 whole entry, looked up): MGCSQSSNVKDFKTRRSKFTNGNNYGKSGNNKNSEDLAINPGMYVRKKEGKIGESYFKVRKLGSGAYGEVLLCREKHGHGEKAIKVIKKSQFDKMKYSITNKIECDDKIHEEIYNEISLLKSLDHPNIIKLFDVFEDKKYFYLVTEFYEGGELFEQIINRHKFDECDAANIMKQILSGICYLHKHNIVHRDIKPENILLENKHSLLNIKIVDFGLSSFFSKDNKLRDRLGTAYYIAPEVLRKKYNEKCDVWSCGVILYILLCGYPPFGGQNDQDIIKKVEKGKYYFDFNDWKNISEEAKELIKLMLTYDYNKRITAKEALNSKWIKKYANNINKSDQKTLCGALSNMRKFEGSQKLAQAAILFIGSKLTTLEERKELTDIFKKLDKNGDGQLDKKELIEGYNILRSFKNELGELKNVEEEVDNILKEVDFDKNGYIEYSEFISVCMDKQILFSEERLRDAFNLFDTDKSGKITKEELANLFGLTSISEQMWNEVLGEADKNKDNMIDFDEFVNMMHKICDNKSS

The term inhibition denotes the relative decrease from the control value, in per cent. For the compound `CCOc1ccc(Br)cc1/C=C/C(=O)Nc1ccc2c(c1)CN(C)CCC2`, the growth inhibition in experiment [1] is 37%; in experiment [4], 97% (active). The results for the inhibition in experiment [2] and in experiment [3] were 18% and 1%, respectively. The result in experiment [5], in experiment [6], in experiment [7] and in experiment [8] was inactive.
Regarding `COc1cc2nc(N(C)Cc3cccc(I)c3)nc(N)c2cc1OC`, the growth inhibition in experiment [1] was 88% (active); in experiment [4], 101% (active). The inhibition in experiment [2] is 7%; in experiment [3] it was 1%. Besides, the outcome in experiment [5], in experiment [6], in experiment [7] and in experiment [8] was inactive.
In the case of `COc1ccc(N2CCN(CCCC/C=C/c3ccc(NC(=O)c4cc(Cl)cc(Cl)c4)cc3)CC2)c(OC)c1`, the growth inhibition in experiment [1] is 39%; in experiment [4], 99% (active). Also, the inhibition in experiment [2] is 20%; in experiment [3], 5%. The outcome in experiment [5], in experiment [6], in experiment [7] and in experiment [8] was inactive.
As for `O=C(NCCCCCN1CCCN(C(=O)Nc2ccc(Cl)c(C(F)(F)F)c2)CC1)[C@@H]1C[C@H]1c1ccc(Cl)c(Cl)c1`, the growth inhibition in experiment [1] is 1%; in experiment [4], 100% (active). Moreover, the values for the inhibition in experiment [2] and in experiment [3] were 41% and 3%, respectively. Besides, the outcome in experiment [5], in experiment [6], in experiment [7] and in experiment [8] was inactive.
As for `COc1ccc(CN2CCC2=O)c(OC)c1`, the results for the growth inhibition in experiment [1] and in experiment [4] were 96% (active) and 98% (active), respectively. Also, the inhibition in experiment [2] is 0%; in experiment [3], -6%. In addition, the result in experiment [5], in experiment [6], in experiment [7] and in experiment [8] was inactive.
In the case of `CN(C)c1ccc(-c2ccc(C(=O)NC3CCN(Cc4ccccc4F)CC3)s2)cc1`, the values for the growth inhibition in experiment [1] and in experiment [4] were 19% and 88% (active), respectively. For the same compound, the inhibition in experiment [2] is 30%; in experiment [3], -4%. In addition, the result in experiment [5], in experiment [6], in experiment [7] and in experiment [8] was inactive.
Take `COc1ccc2cc(C(=O)NC3CCC(CCN4CCc5cc(C#N)ccc5C4)CC3)[nH]c2c1` (stereo not given): the growth inhibition is -1% in experiment [1] and 88% (active) in experiment [4]. Besides, the results for the inhibition in experiment [2] and in experiment [3] were 9% and -10%, respectively. The outcome in experiment [5], in experiment [6], in experiment [7] and in experiment [8] was inactive.
On to `Cc1ccc(C(=O)NC2CC2)cc1-c1ccc2c(cnn2S(=O)(=O)c2ccc(F)cc2)c1`, for which the growth inhibition in experiment [1] is 69% (active); in experiment [4], 93% (active). Moreover, the inhibition in experiment [2] was 7%; in experiment [3] it was -2%. Moreover, the result in experiment [5], in experiment [6], in experiment [7] and in experiment [8] was inactive.
`Cc1cccc2[nH]c(-c3ccc(-c4ccc(CNCCNC(=O)c5ccnn5C)cc4)s3)nc12`: the growth inhibition in experiment [1] is 97% (active); in experiment [4] it was 101% (active). The inhibition in experiment [2] is 20%; in experiment [3] it was -1%. Further, the result in experiment [5], in experiment [6], in experiment [7] and in experiment [8] was inactive.
Turning to `Cc1c(C)n(C2CCCCC2)c2ncnc(OC3CCN(CC(=O)N4CCCC4)CC3)c12`, the growth inhibition is 59% (active) in experiment [1] and 95% (active) in experiment [4]. The inhibition in experiment [2] is 31%; in experiment [3], -4%. Moreover, the result in experiment [5], in experiment [6], in experiment [7] and in experiment [8] was inactive.
In the case of `COc1ccc(NC(=O)[C@H](CC(C)C)Nc2cc(C)nc(NCCc3ccccc3)n2)cc1`, the results for the growth inhibition in experiment [1] and in experiment [4] were 74% (active) and 101% (active), respectively. Further, the inhibition in experiment [2] is 13%; in experiment [3] it was -2%. The outcome in experiment [5], in experiment [6], in experiment [7] and in experiment [8] was inactive.
Consider `CC(C)c1ccc(CN2CCC(CNC(=O)c3cc(-c4cccc(F)c4)cs3)C2)cc1` (stereo not given), for which the growth inhibition in experiment [1] is 46%; in experiment [4], 100% (active). Further, the inhibition is 59% (active) in experiment [2] and 5% in experiment [3]. For the same compound, the outcome in experiment [5], in experiment [6], in experiment [7] and in experiment [8] was inactive.
On to `CN(C)c1ccc(CN2CCC(NC(=O)c3ccc(-c4cccc(Cl)c4)s3)CC2)cc1`, for which the values for the growth inhibition in experiment [1] and in experiment [4] were 44% and 93% (active), respectively. In addition, the values for the inhibition in experiment [2] and in experiment [3] were 65% (active) and -3%, respectively. Besides, the outcome in experiment [5], in experiment [6], in experiment [7] and in experiment [8] was inactive.
On to `Cc1cc2c(cc1C(F)(F)F)N(C(=O)Nc1cc(OCCN(C)C)cc(C(F)(F)F)c1)CC2`, for which the growth inhibition in experiment [1] is 19%; in experiment [4], 101% (active). Further, the inhibition in experiment [2] was 16%; in experiment [3], 0%. In addition, the result in experiment [5], in experiment [6], in experiment [7] and in experiment [8] was inactive.
In the case of `COc1ccc2nccc([C@@H](O)CN3CC[C@H](NCc4ccc5c(n4)NC(=O)CS5)[C@H](F)C3)c2c1`, the results for the growth inhibition in experiment [1] and in experiment [4] were 88% (active) and 89% (active), respectively. For the same compound, the inhibition was 5% in experiment [2] and 0% in experiment [3]. Further, the outcome in experiment [5], in experiment [6], in experiment [7] and in experiment [8] was inactive.
Consider `CC(C)(C)c1nn(-c2ccccc2)c2[nH]c(=O)c(CNC3CCCCC3)cc12`, for which the values for the growth inhibition in experiment [1] and in experiment [4] were 76% (active) and 83% (active), respectively. Moreover, the inhibition in experiment [2] is 6%; in experiment [3] it was 3%. Also, the result in experiment [5], in experiment [6], in experiment [7] and in experiment [8] was inactive.
`COc1ccnc(NCCCNCc2cn(S(=O)(=O)c3ccccc3)c3ccccc23)c1`: the values for the growth inhibition in experiment [1] and in experiment [4] were 18% and 99% (active), respectively. The inhibition in experiment [2] is 57% (active); in experiment [3], -2%. Besides, the outcome in experiment [5], in experiment [6], in experiment [7] and in experiment [8] was inactive.
Take `Brc1ccc(C=NNc2nc3ccccc3[nH]2)cc1`: the growth inhibition is 90% (active) in experiment [1] and 102% (active) in experiment [4]. Also, the inhibition in experiment [2] is -3%; in experiment [3], 0%. For the same compound, the result in experiment [5], in experiment [6], in experiment [7] and in experiment [8] was inactive.
With `Cc1cccc2[nH]c(-c3ccc(-c4cccc(NC(=O)NCc5ccccc5)c4)cc3)nc12`, the growth inhibition was 0% in experiment [1] and 95% (active) in experiment [4]. Besides, the figures for the inhibition in experiment [2] and in experiment [3] were 25% and -6%, respectively. Besides, the outcome in experiment [5], in experiment [6], in experiment [7] and in experiment [8] was inactive.
In the case of `Nc1cc(-c2ccc(-c3cccs3)s2)nc2ccccc12`, the growth inhibition was 50% (active) in experiment [1] and 100% (active) in experiment [4]. The values for the inhibition in experiment [2] and in experiment [3] were 32% and 5%, respectively. Also, the outcome in experiment [5], in experiment [6], in experiment [7] and in experiment [8] was inactive.

Source of the values: PubChem BioAssay.
